PostGolgi yeast: growth inhibition of a yeast mutant, post-Golgi transport screen; inhibition, % at 10 µM; post-Golgi transport phenotypic cell assay; actives 0.9% (n = 98,000); AID 739;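 also: yeast cells grown in 1536-well plates; yeast grown about 18 h at 30C before absorbance read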
CYP2C9 act: CYP2C9 (human) activation. P11712. recombinant CYP2C9, luciferin-H conversion, luminescence; hits give high values; factor 1 = untreated enzyme, 0 = blocked. activation factor at 5 µM. actives 1.4% (n = 96,000). AID 1024;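 active = activation factor of 2 or more for CYP2C9 at a 5 µM dose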;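 also: 0 = sulfaphenazole-blocked wells and 1 = vehicle-only wells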
CYP2C19 inh: human CYP2C19 inhibition; P33261; CYP2C19 Supersomes, luciferin-H EGE luminescence, 30 min; inhibition, % at 5 µM; actives 21% (n = 96,000); AID 778;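 active = CYP2C19 inhibition above a set limit at 5 µM in the primary screen, cut at about 50% in these data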;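 also: plate controls were negative control wells for no effect and 2.5 mM tranylcypromine positive control for full effect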
CYP2C9 inh: blocks human cytochrome P450 2C9; actives 20% (n = 96,000); P11712; CYP2C9 Supersomes, luciferin-H conversion, luminescence; AID 777; inhibition, % at 5 µM;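 active = blocking of liver enzyme CYP2C9 beyond about 50% at 5 µM, limit read from the data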
CYP2C19 activ: increases human CYP2C19 enzyme activity. AID 1025. P33261. recombinant CYP2C19, luciferin-H EGE luminescence; hits give high values; 0 = fully inhibited enzyme, 1 = untreated enzyme. activation factor at 5 µM. 96,000 tested, under 10 active;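 active = activation factor of at least 2 at 5 µM in the primary screen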;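 also: 0 = wells with 2.5 mM tranylcypromine and 1 = vehicle-only wells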
PostGolgi ctrl: growth of the yeast control strain, post-Golgi counter-screen | efflux-deficient yeast background strain, growth absorbance A615, 16 h | inhibition, % at 10 µM | actives 5% (n = 98,000) | AID 738
* hit, by the source's call; / = no result shown. Sampled rows, rich in hits. Any-hit rate of the full collection: about 32%. Rule as the data show it, unless noted: active = inhibition above about 30%; inactive = the rest.

SMILES	PostGolgi yeast	CYP2C9 act	CYP2C19 inh	CYP2C9 inh	CYP2C19 activ	PostGolgi ctrl
Cc1cc(NC(=O)Nc2ccc(F)c(Cl)c2)no1	2	0.8	19	18	0.8	16
Cc1[nH]c2ccc(C(=O)O)cc2c1C	-9	0.8	99*	19	0	14
Cc1ccc(CN2CCN(Cc3ccccc3C(F)(F)F)CC2)cc1	-1	0.8	64*	20	0.4	21
CN(C)C(=O)Cn1nc(-c2ccccc2)c2ccccc2c1=O	-1	1	22	4	0.8	4
Cc1ccccc1CSCC(Nc1ccc(C(=O)O)cc1[N+](=O)[O-])C(=O)O (configuration not stated)	-2	0.3	-2	69*	1	3
Cc1ccc(-c2nnn(CC(=O)NC3CCCc4ccccc43)n2)cc1 (configuration not stated)	-2	0.8	29	16	0.7	-3
C=CCN(C(=O)CNC(=O)c1ccco1)C(C(=O)NC1CCCCC1)c1ccc(F)cc1 (configuration not stated)	12	1.1	6	-5	0.9	8
COCc1cc(C)nc(SCC(=O)Nc2ccc3c(c2)OCO3)c1C#N	-1	0.8	76*	22	0.2	-6
CCC(C)NC(=O)CSc1nnc(-c2cc(-c3ccc(C)cc3)nc3ccccc23)n1N (configuration not stated)	8	0.5	14	47	0.9	10
CCOc1ccc(S(=O)(=O)NCCOC)cc1C	-3	3*	89*	-198	0.1	45*
C=CCn1c(SCc2c(C)noc2C)nc2cc(C(=O)O)ccc2c1=O	-2	/	/	/	/	3
COc1ccc(-c2nnc(SCC(=O)Nc3cc(F)ccc3C)o2)cc1	-20	1.4	54*	-37	0.5	9
Cc1ccc(NCc2cccnc2)cc1	-3	0.6	54*	38	0.5	3
CC(C)(C)C(=O)Nc1nc(=S)ss1	20	0.1	33	92*	0.7	20
Cc1cc(C(=O)NCc2cccs2)n(-c2ccccc2)n1	-3	0.4	48	59*	0.5	9
O=C(NCCOC(=O)c1ccc(C(=O)OCCNC(=O)c2ccccc2)o1)c1ccccc1	-2	0.2	36	83*	0.6	-4
O=S(=O)(Cc1ccccc1)N1CCN(c2ccccc2)CC1	3	1.3	8	-33	0.9	6
Cc1[nH]nc2c1C(Cc1ccccc1)C(C#N)=C(N)O2 (configuration not stated)	-5	0.7	66*	33	0.3	-4
O=C(COc1ccc(N2CC(C(=O)O)CC2=O)cc1)Nc1cccc(C(F)(F)F)c1 (configuration not stated)	7	1.2	-4	-20	1	3
CC(C)c1cc(C(=O)Nc2cc(Cl)ccc2O)no1	-1	0.5	14	50*	0.9	21
Cc1ccc(OCc2nc(-c3ccccc3)no2)c(C)c1	-2	0.4	72*	59*	0.3	0
CN1CCN(C(=O)CSc2nc(-c3ccncc3)ccc2C#N)CC1	-5	1	6	2	0.9	8
Cc1c(NC(=O)NCc2ccccc2)c(=O)n(-c2ccccc2)n1C	6	1.1	-8	-9	1.1	19
CCS(=O)(=O)Nc1cc(-c2nc3cccnc3s2)ccc1C	2	0.8	-1	17	1	6
O=C(NC1CC1)C1CC(=O)N(C2CCCCC2)C1 (configuration not stated)	0	1.1	-2	-15	1	5
SMILES	PostGolgi yeast	CYP2C9 act	CYP2C19 inh	CYP2C9 inh	CYP2C19 activ	PostGolgi ctrl
Cc1cc(C)nc(-n2nc(C)cc2NC(=O)c2cccc(S(=O)(=O)N(C)C)c2)n1	/	1	-2	-4	1	/
CCS(=O)(=O)NCc1ccc2[nH]c3c(c2c1)CCCC3	2	0.3	38	74*	0.6	18
CC(OC(=O)CNC(=O)C12CC3CC(CC(C3)C1)C2)C(=O)Nc1ncc(Cl)cc1Cl (configuration not stated)	-1	0.6	54*	39	0.5	16
COc1ccc(Cn2nnnc2CN2CCc3ccccc3C2)cc1	0	0.4	88*	64*	0.1	6
O=C(Nc1ccc(OC(=O)c2cccs2)cc1)c1ccco1	-9	1.2	7	-18	0.9	7
CC(=O)CC(=O)Nc1ccccc1NC(C)=O	-12	1	-2	1	1	5

High-throughput results from PubChem.
